Consider nine compounds from PubChem BioAssay (NCI).

Some test systems named below: SR leukemia; RPMI-8226 leukemia; OVCAR-8 ovarian; OVCAR-5 ovarian; OVCAR-4 ovarian; SK-OV-3 ovarian; IGROV1 ovarian; OVCAR-3 ovarian; HS 578T breast; NCI/ADR-RES ovarian; T-47D breast; BT-549 breast; MDA-MB-435 melanoma; SW-620 colon; MCF7 breast; HCT-116 colon; HCC-2998 colon; KM12 colon.
Common to all, as to test: NCI-60 one-dose screen, 48 h (100 = growth as untreated, 0 = no growth, -100 = all killed)
Common to all, as to details: 10 µM unless noted

The panel holds about 83,000 compounds, 20% with a hit somewhere; the sample as a whole holds those more often.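 Testing used 96-well plates and a 48-hour single-concentration exposure. Example: -40 means 40% of the starting cells died.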 Unmarked numbers belong to inactive results. Activity calls are given as the source filed them. Rule for the calls: active = growth percent below 10; inactive = the rest.

For `O=C1C(Cl)=C(Nc2cccc3ccccc23)C(=O)c2ccccc21`, the growth in the assay with SR leukemia is 51%; in the assay with RPMI-8226 leukemia it was 17.8%; with OVCAR-8 ovarian, 71.5%; in the assay on OVCAR-5 ovarian it was 134%; in the assay on OVCAR-4 ovarian, 58.6%; with SK-OV-3 ovarian, 99.1%. Besides, the growth in the assay with IGROV1 ovarian was 58.8%; in the assay on OVCAR-3 ovarian, 39%; with HS 578T breast, 87.9%; in the assay on NCI/ADR-RES ovarian, 81.2%; with T-47D breast it was 34.3%; in the assay with BT-549 breast it was 73.4%. In addition, the growth with MDA-MB-435 melanoma is 55.9%; with SW-620 colon, 68.9%; with MCF7 breast, 44%; in the assay with HCT-116 colon, 47.7%; with HCC-2998 colon, 103%; with KM12 colon, 58.4%.
Consider `c1cn2cc(-c3ccc4ncn(C5CCCCC5)c4c3)nc(-c3ccc4c(c3)ncn4C3CCCCC3)c2n1`, for which the growth is 2.47% (active) with SR leukemia; -37.9% (active) in the assay with RPMI-8226 leukemia; -24.1% (active) in the assay on OVCAR-8 ovarian; -24% (active) in the assay on OVCAR-5 ovarian; 2.84% (active) in the assay on OVCAR-4 ovarian; -71.9% (active) with SK-OV-3 ovarian. In addition, the growth in the assay on IGROV1 ovarian is -41.9% (active); in the assay with OVCAR-3 ovarian, -85.2% (active); in the assay with HS 578T breast, 3.4% (active); in the assay on NCI/ADR-RES ovarian it was 1.11% (active); with T-47D breast it was -17.7% (active); in the assay with BT-549 breast, -48.9% (active). For the same compound, the growth is -73% (active) in the assay with MDA-MB-435 melanoma; -3.82% (active) in the assay with SW-620 colon; -3.78% (active) with MCF7 breast; -61.4% (active) with HCT-116 colon; -93.4% (active) with HCC-2998 colon; -61.1% (active) in the assay on KM12 colon.
Turning to `COc1ccc(C(=O)OC2C(OC3C(O)COC(O[C@H]4C[C@H]5[C@@H]6CC=C7C[C@@H](O)CC[C@]7(C)[C@H]6CC[C@]5(C)[C@H]4[C@H](C)C(=O)CCC(C)C)C3OC(N)=O)OCC(O)C2O)cc1` (some centres not stated), the growth in the assay with SR leukemia is -14.1% (active); with RPMI-8226 leukemia, -32.8% (active); in the assay on OVCAR-8 ovarian, 25.3%; in the assay with OVCAR-5 ovarian, 36.3%; in the assay with OVCAR-4 ovarian, 44.1%; in the assay with SK-OV-3 ovarian it was -37.2% (active). Also, the growth with IGROV1 ovarian is 19.5%; with OVCAR-3 ovarian, 58.3%; in the assay with HS 578T breast, -29.9% (active); in the assay with NCI/ADR-RES ovarian, 86.2%; in the assay with T-47D breast it was 1.19% (active); in the assay on BT-549 breast, -2.62% (active). The growth is -63% (active) in the assay on MDA-MB-435 melanoma; -62.1% (active) in the assay on SW-620 colon; -21.1% (active) in the assay with MCF7 breast; -7.43% (active) in the assay on HCT-116 colon; 52.7% with HCC-2998 colon; 27.4% with KM12 colon.
As for `O/N=C1\c2ccccc2-c2ccc(Br)cc21`, the growth with SR leukemia is 102%; in the assay with RPMI-8226 leukemia, 105%; in the assay on OVCAR-8 ovarian, 105%; in the assay on OVCAR-5 ovarian it was 113%; with OVCAR-4 ovarian, 104%; in the assay on SK-OV-3 ovarian it was 113%. For the same compound, the growth was 116% in the assay with IGROV1 ovarian; 118% in the assay on OVCAR-3 ovarian; 158% with HS 578T breast; 115% with NCI/ADR-RES ovarian; 97.2% with T-47D breast; 115% in the assay with BT-549 breast. The growth in the assay with MDA-MB-435 melanoma was 113%; in the assay on SW-620 colon, 119%; in the assay on MCF7 breast it was 91.1%; with HCT-116 colon, 114%; with HCC-2998 colon, 102%; with KM12 colon it was 115%.
In the case of `CC(=O)OC[C@H]1O[C@@H](n2c(=O)cc(N)[nH]c2=O)C(OC(C)=O)[C@@H]1OC(C)=O` (some centres not stated), the growth in the assay on SR leukemia is 106%; in the assay on RPMI-8226 leukemia, 103%; in the assay on OVCAR-8 ovarian, 99.4%; in the assay with OVCAR-5 ovarian, 99.8%; in the assay with OVCAR-4 ovarian, 110%; in the assay with SK-OV-3 ovarian it was 106%. The growth with IGROV1 ovarian was 103%; in the assay with OVCAR-3 ovarian, 114%; with HS 578T breast, 95.7%; in the assay with NCI/ADR-RES ovarian, 103%; in the assay with T-47D breast, 96%; with BT-549 breast it was 92.8%. Further, the growth was 101% in the assay with MDA-MB-435 melanoma; 107% with SW-620 colon; 94.9% in the assay with MCF7 breast; 103% with HCT-116 colon; 106% with HCC-2998 colon; 111% in the assay on KM12 colon.
As for `CN1CCCN(CCNc2nccc(-c3c(-c4cccc(O)c4)nc4sccn34)n2)S1(=O)=O`, the growth in the assay on SR leukemia is 13.9%; in the assay with RPMI-8226 leukemia it was 81.7%; with OVCAR-8 ovarian, 60.1%; in the assay with OVCAR-5 ovarian it was 80.6%; in the assay on OVCAR-4 ovarian it was 51.5%; in the assay with SK-OV-3 ovarian, 15.5%. In addition, the growth with IGROV1 ovarian is 13.7%; in the assay on OVCAR-3 ovarian, 60.6%; in the assay with HS 578T breast, 54.3%; with NCI/ADR-RES ovarian, 102%; in the assay on T-47D breast, 60.7%; in the assay on BT-549 breast, 62.9%. For the same compound, the growth in the assay with MDA-MB-435 melanoma was 11%; with SW-620 colon, 71%; in the assay on MCF7 breast, 74.1%; in the assay with HCT-116 colon, 21.2%; with HCC-2998 colon, 74.8%; in the assay with KM12 colon it was 64.8%.
For `O=C(C(=O)N1CCCC1)c1cn(CCCn2cc(C(=O)C(=O)N3CCCC3)c3cc(Br)ccc32)c2ccc(Br)cc12`, the growth was 65.9% in the assay with SR leukemia; 76.8% with RPMI-8226 leukemia; 59.6% in the assay with OVCAR-8 ovarian; 94.7% with OVCAR-5 ovarian; 5.38% (active) with OVCAR-4 ovarian; 90.4% in the assay with SK-OV-3 ovarian. The growth was 67.9% in the assay with IGROV1 ovarian; 60% with OVCAR-3 ovarian; -9.76% (active) with HS 578T breast; 51% with NCI/ADR-RES ovarian; 70.8% in the assay with T-47D breast; 84.7% with BT-549 breast. Besides, the growth is 74.3% in the assay on MDA-MB-435 melanoma; 85.5% in the assay with SW-620 colon; 61.6% in the assay on MCF7 breast; 58.6% in the assay with HCT-116 colon; 81.6% in the assay with HCC-2998 colon; 86.2% in the assay with KM12 colon.
On to `CCOC(=O)C(CCCCC(NC(C)=O)(C(=O)OCC)C(=O)OCC)(NC(C)=O)C(=O)OCC`, for which the growth with SR leukemia was 99.8%; with RPMI-8226 leukemia, 103%; in the assay on OVCAR-8 ovarian, 107%; in the assay with OVCAR-5 ovarian, 103%; in the assay on OVCAR-4 ovarian, 107%; in the assay with SK-OV-3 ovarian, 96.9%. Moreover, the growth with IGROV1 ovarian was 106%; with OVCAR-3 ovarian, 107%; in the assay with HS 578T breast, 104%; in the assay on NCI/ADR-RES ovarian, 98.4%; in the assay on T-47D breast, 89.4%; with BT-549 breast, 107%. Besides, the growth in the assay on MDA-MB-435 melanoma is 104%; with SW-620 colon, 104%; in the assay with MCF7 breast it was 98.3%; with HCT-116 colon, 105%; with HCC-2998 colon, 109%; in the assay with KM12 colon, 100%.
For `CC[C@]1(O)C[C@H]2CN(CCc3c([nH]c4ccccc34)C(C(=O)OC)(c3cc4c(cc3OC)N(C)[C@H]3[C@@](O)(C(=O)OC)[C@H](OC(C)=O)[C@]5(CC)[C@@H]6C[C@@H]6CN6CC[C@]43[C@@H]65)C2)C1` (some centres not stated), the growth with SR leukemia is -20.5% (active); with RPMI-8226 leukemia it was 42.1%; with OVCAR-8 ovarian it was 19.4%; with OVCAR-5 ovarian it was 6.6% (active); in the assay on OVCAR-4 ovarian, 29.1%; in the assay with SK-OV-3 ovarian, -11.9% (active). Besides, the growth with IGROV1 ovarian was 9.14% (active); in the assay on OVCAR-3 ovarian, 5.03% (active); in the assay on HS 578T breast, 43.9%; in the assay with NCI/ADR-RES ovarian, -3.99% (active); with T-47D breast, 65.6%; with BT-549 breast, -47.2% (active). The growth in the assay with MDA-MB-435 melanoma was -12.8% (active); with SW-620 colon, 31.6%; in the assay on MCF7 breast it was 4.81% (active); with HCT-116 colon, -22.4% (active); with HCC-2998 colon, 2.47% (active); in the assay with KM12 colon, 12%.
